Laboratory results as given in PubChem BioAssay (NCI).
The panel holds about 83,000 compounds, 20% with a hit somewhere; the sample as a whole holds those more often.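 Activity criterion: percent growth below 10, measured after cells in 96-well plates were exposed to a single compound concentration for 48 hours.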 The source made the active and inactive calls.

Key:
Test in all cases: NCI-60 one-dose screen, 48 h (100 = growth as untreated, 0 = no growth, -100 = all killed)
Conditions in all cases: 10 µM unless noted
[1] = tested on: NCI-H23 lung
[2] = tested on: NCI-H226 lung
[3] = tested on: NCI-H322M lung
[4] = tested on: HOP-62 NSCLC
[5] = tested on: NCI-H460 lung
[6] = tested on: HOP-92 NSCLC
[7] = tested on: NCI-H522 lung
[8] = tested on: A549/ATCC NSCLC
[9] = tested on: 786-0 renal
[10] = tested on: COLO 205 colon

Measured: growth

O=C(O)c1cccc(-c2ccc(/C=N/NC(=O)c3[nH]c4ccc(Br)cc4c3-c3ccccc3)s2)c1
inactive: [1] 26.4% | [2] 57.6% | [3] 58.8% | [4] 53.2% | [5] 42.9% | [6] 60.3% | [8] 68.9% | [9] 50.9% | [10] 101%
active: [7] 0.263%

O=C1N/C(=N\c2nccs2)S/C1=C\C=C/c1ccccc1
active: [8] -81.1%
inactive: [1] 55.8% | [2] 81.5% | [3] 30.4% | [4] 43% | [5] 26.4% | [6] 64% | [7] 19.8% | [9] 31% | [10] 33.2%

CCOc1ccc(C(=O)NC(=S)Nc2ccc(S(N)(=O)=O)cc2)cc1
inactive: [1] 97.5% [100 µM] | [2] 97.1% [100 µM] | [3] 101% [100 µM] | [4] 102% [100 µM] | [5] 102% [100 µM] | [6] 87.9% [100 µM] | [7] 77.5% [100 µM] | [8] 101% [100 µM] | [9] 99% [100 µM] | [10] 119% [100 µM]

COc1ccc(NC(=O)Cn2c(/C=C/c3cccc([N+](=O)[O-])c3)nc3ccccc3c2=O)cc1
active: [6] -0.339% | [9] -15.8%
inactive: [1] 81.7% | [2] 12.8% | [3] 90.7% | [4] 40.9% | [5] 63% | [7] 94.4% | [8] 84.7% | [10] 98.8%

CC(C)c1ccc2c(N)c(C(=O)Nc3ccc(C(F)(F)F)cn3)sc2n1
inactive: [1] 43.5% | [2] 22.9% | [3] 86.3% | [4] 57.7% | [5] 61.6% | [6] 65.1% | [7] 63.2% | [8] 66.9% | [9] 64.3% | [10] 93.1%

COc1cccc(-c2c(C#N)c(-c3ccc(Cl)cc3)nc3n[nH]c(-c4ccc(Cl)cc4)c23)c1
active: [6] -5.01% | [10] 3.25%
inactive: [1] 64.5% | [2] 47.8% | [3] 82.8% | [4] 53.8% | [5] 34.3% | [7] 43.8% | [8] 41.9% | [9] 46.1%

CC1(C)CC[C@]2(C(=O)Nc3ccccc3)CC[C@]3(C)C(=CCC4[C@@]5(C)C[C@@H](O)[C@H](O)[C@@](C)(CO)C5CC[C@]43C)C2C1 (stereo not given in full)
inactive: [1] 75.9% | [2] 54.3% | [3] 89.7% | [4] 75.3% | [5] 51.4% | [6] 39.1% | [7] 41.6% | [8] 39.2% | [9] 71.1% | [10] 31.6%

CC(C)CSc1nc(NCCc2c[nH]c3ccccc23)c(C#N)c(-c2ccccc2)n1
inactive: [1] 76.6% | [2] 51.3% | [3] 80.7% | [4] 68.8% | [5] 12.5% | [6] 61.7% | [7] 67.6% | [8] 66.9% | [9] 47.1% | [10] 50.2%

Cc1ccc(C(SCCNCc2cc(N(C)C)ccn2)(c2ccccc2)c2ccccc2)cc1
inactive: [3] 23.1%
active: [1] -35.8% | [2] -6.05% | [4] -1.31% | [5] -26.6% | [6] -25.4% | [7] -78.8% | [8] -3.31% | [9] -76.6% | [10] -71.6%

O=C(COc1ccc(NC(=O)Nc2ccc(Cl)c(Cl)c2)cc1)N=Nc1c(O)[nH]c2ccc(Br)cc12
active: [1] -10.7% | [2] -58.1% | [3] -15.4% | [4] -71.3% | [5] 7.45% | [6] -43.5% | [7] -64.7% | [8] -45.8% | [9] -70.3% | [10] -57%

COCOc1ccc2c(=O)c(C)c(C(=O)N[C@@H](Cc3ccccc3)C(O)C(=O)NCCc3ccc(OC)cc3)oc2c1 (stereo not given in full)
inactive: [1] 109% | [2] 110% | [3] 103% | [4] 106% | [5] 133% | [6] 117% | [7] 98.4% | [8] 100% | [9] 106% | [10] 139%

CC1(C)CC[C@]2(C(=O)Nc3ccc(F)cc3)CC[C@]3(C)C(=CCC4[C@@]5(C)C[C@@H](O)[C@H](O)[C@@](C)(CO)C5CC[C@]43C)C2C1 (stereo not given in full)
inactive: [1] 49.8% | [2] 25.5% | [3] 72.7% | [4] 58.6% | [5] 30.8% | [7] 32.8% | [8] 28.5% | [9] 51.1%
active: [6] -1.23% | [10] 0.244%

O=C(N=Nc1c(O)[nH]c2ccc([N+](=O)[O-])cc12)c1ccc2nc(-c3ccccc3)[nH]c2c1
inactive: [1] 64.7% | [2] 60.1% | [3] 104% | [4] 100% | [5] 100% | [6] 30.8% | [7] 17.8% | [8] 106% | [9] 91.4% | [10] 28.4%

CC(=O)Nc1ccc(C(=O)NC(=S)Nc2ccc(S(N)(=O)=O)cc2)cc1
inactive: [1] 94.4% | [2] 81.9% | [3] 92.4% | [4] 90.8% | [5] 102% | [6] 95.4% | [7] 73.7% | [8] 99.2% | [9] 95.5% | [10] 105%

CCOP(=O)(OCCCl)c1nc(-c2ccc(C)cc2)oc1NCc1ccccc1 (stereo not given)
inactive: [1] 75.3% | [2] 88% | [3] 84.6% | [4] 93.9% | [5] 73.2% | [6] 75.5% | [7] 69.1% | [8] 66.5% | [9] 81.9% | [10] 83.5%

C=CC[N+](C)(C)CCn1c2ccccc2c2nc3cc(C)c(C)cc3nc21
inactive: [1] 70.5% | [2] 92.5% | [3] 102% | [4] 96.3% | [5] 104% | [6] 111% | [7] 51.5% | [8] 106% | [9] 89% | [10] 88.6%

Cc1c(C(=O)NNC(=O)Nc2ccc(Cl)cc2)nnn1-c1ccc(Br)cc1
inactive: [1] 102% | [2] 103% | [3] 90.3% | [4] 97.1% | [5] 107% | [6] 92.8% | [7] 96.4% | [8] 96.9% | [9] 96.7% | [10] 107%

Cc1cccc(NC(=O)[C@]23CCC(C)(C)CC2C2=CCC4[C@@]5(C)C[C@@H](O)[C@H](O)[C@@](C)(CO)C5CC[C@@]4(C)[C@]2(C)CC3)c1 (stereo not given in full)
inactive: [3] 51.6% | [4] 50.9% | [7] 10.8% | [8] 21.1% | [9] 22.7%
active: [1] -27.7% | [2] -17.8% | [5] -18.3% | [6] -24.8% | [10] -31.7%

CNC(=O)c1cccc(NC(=O)c2ccc3c(c2)nnn3/C(C#N)=C/c2ccccn2)c1
active: [1] -39.3% | [2] -97.4% | [6] -29.5% | [7] -90% | [9] -95.9% | [10] -86.6%
inactive: [3] 91.8% | [4] 82.7% | [5] 51.5% | [8] 83.2%

CC(=O)Oc1ccccc1C(=O)[Se]CC(=O)Nc1cccc(C(F)(F)F)c1
inactive: [10] 19.7%
active: [1] -50.9% | [2] -39.2% | [3] -16.5% | [4] -61.1% | [5] 0.365% | [6] -60.3% | [7] -30.4% | [8] -61.3% | [9] -14.7%

COc1cc2c(c(OC)c1OC)C(=O)CC(c1cccc(NC(=O)c3cc(NC(=O)[C@@H](N)CO)ccc3C)c1)O2 (stereo not given in full)
inactive: [1] 112% | [2] 103% | [3] 108% | [4] 108% | [5] 123% | [6] 114% | [7] 93% | [8] 102% | [9] 107% | [10] 131%

CCC(C)(C)c1ccc(OCCCCN2CCN(c3ccncc3)CC2)cc1
inactive: [1] 22.1% | [2] 39.8% | [3] 83.9% | [4] 37.4% | [5] 24.9% | [7] 36% | [8] 47.4%
active: [6] 3.82% | [9] -56.4% | [10] -81.9%

Cc1ccc([C@H]2C(C(=O)c3ccc(Cl)cc3)C3(N[C@@H]2c2ccccc2)C(=O)Nc2ccc(Cl)cc23)cc1 (stereo not given in full)
inactive: [1] 52.8% | [2] 61.4% | [3] 67.4% | [4] 65.1% | [5] 39.7% | [6] 16.6% | [7] 43.9% | [8] 33.2% | [9] 39.1% | [10] 44.5%

COc1cc(C2CC(c3cc(OC)c(OC)c(OC)c3)=NN2C(C)=O)ccc1OCc1ccccc1 (stereo not given)
active: [6] -4.8%
inactive: [1] 47.2% | [2] 28% | [3] 59.8% | [4] 70.2% | [5] 24.3% | [7] 26.8% | [8] 31.8% | [9] 34% | [10] 10.9%

CC(C)CSc1nc(NCCc2c[nH]c3ccccc23)c(C#N)c(-c2ccc(Cl)cc2)n1
inactive: [1] 69.2% | [2] 51.3% | [3] 86.5% | [4] 49.3% | [5] 30.3% | [6] 36.3% | [7] 68.7% | [8] 63% | [9] 67% | [10] 41%
